# Assay outcomes (PubChem BioAssay)
# Sampled rows, rich in hits. Any-hit rate of the full collection: about 1.4%.
# BCLXL inh: inhibitors of human Bcl-xL, primary screen, biochemical, fluorescence polarization, HTS. Bcl-2-like protein 1 (Homo sapiens), Q07817. GST-Bcl-xL / FITC-Bim BH3 peptide fluorescence polarization. inhibition, % at 10.9 µM. 320,000 compounds, 0.7% hits. AID 2129, 2009;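 active = inhibition above the mean of all tested compounds plus 3 SD, cutoff set per campaign, cut at about 30% in these data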;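 also: 0% = DMSO wells and 100% = unlabeled Bim-BH3 peptide competitor; inhibitors lower millipolarization by displacing the labeled peptide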
# Target sequence (Q07817 whole entry, looked up): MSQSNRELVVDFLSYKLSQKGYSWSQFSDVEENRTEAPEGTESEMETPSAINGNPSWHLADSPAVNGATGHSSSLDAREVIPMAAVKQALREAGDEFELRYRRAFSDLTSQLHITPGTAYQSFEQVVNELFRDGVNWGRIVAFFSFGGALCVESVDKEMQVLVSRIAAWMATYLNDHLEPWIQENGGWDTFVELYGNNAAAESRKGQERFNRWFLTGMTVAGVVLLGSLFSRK
# MCL1 BIM primary: inhibitors of MCL1 binding to BIM-BH3, primary screen, biochemical, fluorescence polarization; GST-MCL1 / FITC-Bim-BH3 fluorescence polarization; inhibition, % at 10.9 µM; 320,000 compounds, 0.68% hits;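 active = inhibition above the mean inhibition of all tested compounds plus 3 SD, set per campaign, cut at about 40% in these data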;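 also: 0% = DMSO wells and 100% = unlabeled Bim-BH3 peptide control; higher means more loss of mP so more displacement of Bim peptide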
# E coli Lon inh: inhibitors of E. coli Lon protease, primary screen, biochemical, fluorescence polarization. P0A9M0. purified E. coli Lon protease. inhibition, % at 7.94 µM. 360,000 compounds, 0.42% hits; in the data active = inhibition above about 13%, passing the limit was not always enough;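 also: 0% = enzyme with probe and DMSO and 100% = no enzyme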
# MEX-5 binding: MEX-5 zinc finger RNA-binding disruptors – biochemical, C. elegans, fluorescence polarization, MLPCN library, primary screen | Zinc finger protein mex-5 (Caenorhabditis elegans), Q9XUB2 | MEX-5/FITC-TCR2 RNA binding; stronger effect = lower value | activity score (negative = inhibition of binding), % at 10 µM | 300,000 compounds, 0.38% hits;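 active = inhibition past about -25% in most replicates, and total fluorescence under double the plate's negative control median, limit read from the data; inconclusive = replicates evenly split on the limit, or fluorescence at least double controls; inactive = too little inhibition in most replicates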;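 also: 0% = DMSO and -100% = 5 µM competing unlabeled TCR2 RNA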
# GLD-1 TGE inh: GLD-1/TGE RNA complex disruptors, primary screen, biochemical, fluorescence polarization; purified GLD-1 + fluorescein TGE RNA; inhibition, % at 5.96 µM; 320,000 compounds, 0.44% hits;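 active = percent inhibition above a per-plate cutoff, the plate mean of test compounds plus 3 SD, cut at about 30% in these data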;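 also: 0% = DMSO wells with GLD-1 and probe and 100% = wells lacking GLD-1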
# EBV gp42 block: Epstein-Barr virus gp42 inhibitors, primary screen, biochemical, uHTS, fluorescence polarization. 220,000 compounds, 0.42% hits. Fluorescence polarization binding assay, mP read-out. inhibition, % (tested at 21.74 µM). Glycoprotein 42 (Epstein-Barr virus (strain AG876)), Q1HVG2. AID 1085, 2008; in the data active = inhibition above about 50%
# Target sequence (Q1HVG2 whole entry, looked up): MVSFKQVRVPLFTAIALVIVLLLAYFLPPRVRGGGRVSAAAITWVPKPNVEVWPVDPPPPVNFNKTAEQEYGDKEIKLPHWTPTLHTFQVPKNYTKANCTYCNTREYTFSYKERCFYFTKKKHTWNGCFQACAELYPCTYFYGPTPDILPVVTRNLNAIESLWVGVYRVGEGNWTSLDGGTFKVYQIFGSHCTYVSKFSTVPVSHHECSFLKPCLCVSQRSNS
# Bcl-xL conf: Bcl-xL inhibitors blocking Bim BH3 binding, confirmation, counter-screen for MCL1 inhibitor project, biochemical, fluorescence polarization. shares compounds with MCL1 BIM primary. GST-Bcl-xL / FITC-Bim BH3 peptide FP binding. inhibition, % at 10.9 µM. 1,700 compounds, 54% hits;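 active = inhibition above a cutoff equal to the mean inhibition of all tested compounds plus 3 SD, cut at about 30% in these data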;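 also: 0% = DMSO wells and 100% = unlabeled Bim BH3 control peptide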
# MCL1 inh confirm: inhibitors of MCL1 binding to BIM-BH3, confirmation, biochemical, fluorescence polarization, triplicate; 1,700 compounds, 61% hits; shares compounds with MCL1 BIM primary; GST-MCL1 / FITC-Bim-BH3 fluorescence polarization; inhibition, % at 10.9 µM;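 active = inhibition above the average of all tested compounds plus 3 SD, cut at about 40% in these data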;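 also: 0% = DMSO wells and 100% = unlabeled Bim-BH3 control peptide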
# E coli Lon conf: E. coli Lon protease inhibitor retest, confirmation, biochemical, fluorescence polarization. purified E. coli Lon. shares compounds with E coli Lon inh. inhibition, % at 7.94 µM. 1,400 compounds, 31% hits; in the data active = inhibition above about 16%;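 also: 0% = enzyme with probe and DMSO and 100% = no enzyme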
# Starred values were filed as active, the others as inactive; ? = inconclusive; nt = no result shown.
SMILES,BCLXL inh,MCL1 BIM primary,E coli Lon inh,MEX-5 binding,GLD-1 TGE inh,EBV gp42 block,Bcl-xL conf,MCL1 inh confirm,E coli Lon conf
CC(C)OC(=O)/C(=C\C=C\c1ccccc1)NC(=O)c1ccccc1,4.9,6.5,3.9,-1.7,0.1,4.0,nt,nt,nt
Cc1cc[n+](-c2[nH]c(=O)sc2/C=N/NC([S-])=Nc2ccccc2)cc1C,128.8*,163.4*,94.8*,-5.8,130.9*,64.5*,103.6*,148.9*,33.5*
CC(C)(C)c1cc[n+](-c2[nH]c(=O)sc2/C=N/NC([S-])=Nc2ccccc2)cc1,176.9*,196.5*,165.0*,?,159.7*,117.2*,160.5*,188.9*,71.4*
O=C(N/N=C/c1ccc(-c2ccc(S(=O)(=O)Nc3ncccn3)cc2)o1)c1cc2ccccc2cc1O,14.2,63.6*,25.6*,0.0,5.7,47.1,15.6,57.3*,30.3*
CCOc1ccc(/C=N/O)cc1,3.2,9.0,-8.7,-3.3,4.1,1.8,nt,nt,nt
CN1CCCCCC1C(=O)N1CCC(N2CCC(C(=O)N3CCOCC3)CC2)CC1 (centres undefined),4.0,4.9,-8.6,5.6,-6.9,-10.7,nt,nt,nt
C[C@@H]1CN([C@H](C)CO)S(=O)(=O)c2ccc(Br)cc2O[C@H]1CN(C)C(=O)C1CCCCC1,nt,nt,-5.6,nt,nt,nt,nt,nt,nt
O=C(c1ccc(C(=O)N2CCCc3ccccc32)s1)N1CCCc2ccccc21,4.1,6.5,-8.6,-0.5,4.4,-3.0,nt,nt,nt
CS(=O)(=O)c1ccc(Cl)c(NC(=O)CSc2n[nH]c(N)n2)c1,4.5,0.0,-11.3,2.2,5.7,nt,nt,nt,nt
Cc1cc(=O)[nH]c(SCC(=O)Nc2ccc(F)c([N+](=O)[O-])c2)n1,-2.9,-1.0,-6.7,-0.3,5.7,0.5,nt,nt,nt
CCCc1cc(=O)oc2cc(OCC(=O)NCCCN3CCOCC3)ccc12,7.2,1.0,4.9,-0.8,7.4,nt,nt,nt,nt
Cc1cc(OCC(=O)OCC(=O)NCc2ccco2)ccc1Cl,2.7,-5.8,4.6,-1.8,7.7,nt,nt,nt,nt
CC(C)OC(=O)c1cc2c(ccn2C)n1CC(=O)N(Cc1ccccc1)c1ccc(F)cc1,9.0,14.3,11.6,-0.9,25.2,19.9,nt,nt,nt
CC(=O)c1ccc2noc(-c3ccc(F)cc3)c2c1,97.8*,98.3*,16.4*,-14.9,109.6*,95.0*,82.0*,103.4*,58.1*
Cc1nc(C)c(NC(=O)N2CCc3ccccc32)cc1NC(=O)N1CCc2ccccc21,9.4,3.8,3.9,1.5,-2.7,-0.6,nt,nt,nt
O=c1oc2c3c4c(cc2s1)CCCN4CCC3,130.4*,165.3*,46.0*,-32.4*,75.8*,34.9,99.3*,120.0*,44.6*
C/C(=N/NC(=O)CNS(=O)(=O)c1ccccc1)c1ccc(Br)cc1,1.3,1.5,-2.1,-1.8,-1.0,nt,nt,nt,nt
CCOc1ccc(S(=O)(=O)N2CCCC(C(=O)NCc3cccnc3)C2)cc1 (centres undefined),1.6,-1.5,-5.4,4.2,4.6,nt,nt,nt,nt
CC(C)C(=O)Nc1sc2c(c1C(N)=O)CCN(Cc1ccccc1)C2,-3.1,-2.3,-7.9,1.9,0.4,nt,nt,nt,nt
